Bioassay records from PubChem BioAssay.
D1 PAM = enhances dopamine response at the human D1 receptor; P21728; HEK293 TREx D1 cells, calcium flux, dopamine EC20 potentiation; potentiation, % at 10 µM; actives 0.036% (n = 360,000); in the data active means potentiation above about 30%
D3 ag = activates the human D3 dopamine receptor; P35462; D3R DiscoveRx beta-arrestin cells, luminescence, 90 min; max activation, %; actives 0.58% (n = 410,000); AID 652048; in the data active means max activation above about 30%
Target sequence (P35462 whole entry, looked up): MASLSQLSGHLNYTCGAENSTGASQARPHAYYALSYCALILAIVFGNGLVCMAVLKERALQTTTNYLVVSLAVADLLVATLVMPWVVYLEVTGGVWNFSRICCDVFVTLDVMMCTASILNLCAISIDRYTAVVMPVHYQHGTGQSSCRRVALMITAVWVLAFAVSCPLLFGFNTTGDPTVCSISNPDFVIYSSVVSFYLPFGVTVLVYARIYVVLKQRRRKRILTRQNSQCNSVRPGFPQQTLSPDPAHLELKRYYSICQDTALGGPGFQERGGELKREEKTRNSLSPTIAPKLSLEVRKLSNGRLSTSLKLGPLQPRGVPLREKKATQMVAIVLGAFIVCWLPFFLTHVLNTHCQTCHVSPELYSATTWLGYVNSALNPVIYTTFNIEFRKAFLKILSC
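Agonist mode: compounds and dopamine controls were applied to plated cells for 90 min at 37 degrees C after an overnight attachment at 1500 cells/well. Luminescent read-out followed 30 - 60 minutes at room temperature with DiscoveRx detection reagent.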
D1 antagonist = human D1 dopamine receptor antagonism; P21728; HEK293 TREx D1 cells, calcium flux, dopamine EC80; hits give low values; activity change, negative = inhibition, % at 10 µM; actives 3.2% (n = 360,000); AID 504652; in the data active means activity change below about -30%
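Inducible Hek293 Trex D1 cells (tetracycline, overnight, 30 C). Calcium dye 30–90 min RT. Antagonist mode: EC80 dopamine added after 180 s compound read.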
D1 agonist = agonists of human D1 dopamine receptor | P21728 | HEK293 T-REx D1 cells, calcium flux, agonist mode | activation, % at 2 µM | actives 1% (n = 360,000) | AID 504660; in the data active means activation above about 30%
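Agonism was scored from calcium flux recorded over 180 s (1 read/s) after pintool compound addition, following a 10-cycle baseline. Cells were inducible force-coupled HEK293 TREx D1, plated overnight at 30 C and loaded with no-wash calcium dye.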
DRD3 antagonist = blocks the human D3 dopamine receptor. P35462. D3R cells, DiscoveRx beta-arrestin luminescence, antagonist mode; hits give low values. max response, negative = inhibition, %. actives 2.5% (n = 360,000). AID 652054; in the data active means max response below about -50%; inconclusive means no clear call, values can overlap the other calls
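Cells plated overnight at 1500 cells/well, then exposed to library compounds with dopamine controls for 90 minutes at 37 degrees C. DiscoveRx reagent added for 30–60 minutes at room temperature; luminescence read, quantitative HTS format.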
Large screens that a line does not name were inactive. Hits are enriched below; roughly 6% of the tested compounds scored in any of these assays.

O=C(COc1ccccc1Cl)Nc1ccc(N2CCCC2)cc1	none
Cc1ccc(C(=O)N2CCc3cc(CNC(=O)CSc4ccccc4)ccc32)cc1	none (no result: DRD3 antagonist)
O=S(=O)(c1ccc(Cl)cc1)N1CCC(N2CCOCC2)CC1	DRD3 antagonist inconclusive
COc1ccc(-n2ncc3c(N4CCC(C(N)=O)CC4)ncnc32)cc1	none
Cc1cc(F)ccc1-n1nnc(C(N)=O)c1C	none (no result: DRD3 antagonist)
O=C(O)C1CCN(c2nc(-c3ccccc3)c3cc(Br)ccc3n2)CC1	none
COc1cc(OC)cc(C(=O)Nc2ccc(-c3nc4cc(C(C)C)ccc4o3)cc2)c1	none (no result: DRD3 antagonist)
COC(=O)c1[nH]c2ccc(Cl)cc2c1NC(=O)CN1CCc2cc(OC)c(OC)cc2C1	DRD3 antagonist inconclusive
CC(C)(C)C1C/C(=C/c2ccccn2)C(=O)/C(=C/c2ccccn2)C1 (configuration not stated)	DRD3 antagonist -53
CCOC(=O)c1c(NC(=O)c2cc(CC)on2)sc(C)c1C	none (no result: DRD3 antagonist)
COc1ccccc1OCCCCN1CCCCC1	DRD3 antagonist inconclusive
CCOc1ccc(S(=O)(=O)NCCC2=CCCCC2)c2ccccc12	D1 antagonist -35.6
CCOc1ccc(S(=O)(=O)N2CCN(c3ccccc3)CC2)cc1C(N)=O	none (no result: DRD3 antagonist)
Cc1ccc(CN(C(=O)COc2ccccc2Cl)c2ccccn2)o1	none (no result: DRD3 antagonist)
Cc1ccc(S(=O)(=O)N2CCOCC2)cc1NC(=O)CSc1nnnn1C	D1 antagonist -35.1
NC[C@@H]1O[C@H](O[C@H]2[C@@H](O)[C@H](O[C@@H]3[C@@H](O)[C@H](N)C[C@H](N)[C@H]3O[C@H]3O[C@H](CN)[C@@H](O)[C@H](O)[C@H]3N)O[C@@H]2CO)[C@H](N)[C@@H](O)[C@@H]1O	none (no result: D1 PAM, D1 antagonist, D1 agonist, DRD3 antagonist)
Cc1ccc(CN(Cc2ccco2)c2cnc(S(C)(=O)=O)nc2C(=O)Nc2ccc(Br)cc2)o1	none (no result: DRD3 antagonist)
CC1=NNC(=O)C(CC(=O)Nc2ccc(Cl)c(Cl)c2)C1 (configuration not stated)	D1 antagonist -36
CCN(CC)S(=O)(=O)c1cccc(-c2nnc(SCCOc3ccccc3C)o2)c1	D1 agonist 33
COC1=CC(=O)c2c(ccc3ncnc(N)c23)C1=O	DRD3 antagonist -65 (no result: D1 PAM, D1 antagonist, D1 agonist)
CCOC(=O)c1cc(-c2ccc(F)cc2)n(CCC(=O)NCCc2ccc(C)cc2)c1C	none (no result: DRD3 antagonist)
O=C(CS(=O)(=O)c1cccc2nsnc12)Nc1ccc(F)cc1F	none (no result: DRD3 antagonist)
CCOC(=O)c1ccc(N2C(=O)c3[nH]nc(-c4ccccc4)c3C2c2cccs2)cc1 (configuration not stated)	none (no result: DRD3 antagonist)
COc1ccc(OCC(O)CN2CCN(c3ccccc3)CC2)cc1 (configuration not stated)	DRD3 antagonist inconclusive
Cc1ccc(-c2cnc(N)n2C)cc1C	DRD3 antagonist -101.2
OC(COCC1COc2ccccc2O1)CN1CCc2ccccc2C1 (configuration not stated)	D1 agonist 32.9
CC(=O)c1ccc(OCC(=O)c2cc(C)n(-c3ccc4c(c3)OCO4)c2C)cc1	D1 antagonist -44
COc1cc(CNC2CCCC2)cc(OC)c1	none
CCCCn1c(N)c(N(CC(C)C)C(=O)Cn2c(=O)oc3ccccc32)c(=O)[nH]c1=O	D1 antagonist -44.0
Cc1cc(C(=O)N/N=C/c2ccc(-c3cccc(Cl)c3)o2)n[nH]1	D1 agonist 66, DRD3 antagonist -61
CC(C)(C)NC(=S)Nc1cccc(C(F)(F)F)c1	D1 agonist 30.9
CCO[C@@H]1OC(C(N)=O)=C[C@H](c2ccc3c(c2)OCO3)[C@H]1CCCO	D1 antagonist -34
Cc1cc(S(=O)(=O)n2ccnc2C(C)C)cc([N+](=O)[O-])c1C	none (no result: DRD3 antagonist)
Cc1ccc(C)c(CSc2nc3ccncc3n2CC(=O)Nc2ccc(N(C)C)cc2)c1	none (no result: DRD3 antagonist)
Cc1ccc(S(=O)(=O)Nc2ccc3c(c2)nc2n3CCN(Cc3ccccc3)C2)cc1	DRD3 antagonist -51.3
O=C(O)CCC(=O)N1CCN(c2ncccn2)CC1	D1 antagonist -32
CCOc1cccc(/C=C/c2ccc3cccc(O)c3n2)c1OC	DRD3 antagonist -82.7
COC(=O)c1c(NC(=O)c2ccccc2)sc(Cc2ccccc2)c1C	none
CNNC(=S)Nc1cccc(C(F)(F)F)c1	none
CC(CN1c2ccccc2Sc2ccccc21)N(C)C (configuration not stated)	DRD3 antagonist -98
CCOC(=O)C1C(=O)CC(C)(O)C(C(=O)OCC)C1c1ccc(Br)cc1 (configuration not stated)	D1 antagonist -30.0
Cc1nc2ccn(Cc3ccco3)c(=O)c2cc1C(=O)NCc1ccc(F)cc1	none (no result: DRD3 antagonist)
Cc1cccc(-c2nc(CN3CCCC(C(=O)N4CCN(c5cc(Cl)ccc5C)CC4)C3)c(C)o2)c1 (configuration not stated)	none (no result: DRD3 antagonist)
CC(=O)N1CCCC1c1nc2ccccc2n1Cc1ccccc1C (configuration not stated)	none (no result: DRD3 antagonist)
COc1cc(C(=S)N2CCOCC2)ccc1OC(=O)c1ccccc1[N+](=O)[O-]	D1 antagonist -32.8
CC(C)c1cc(NCCOCCO)n2c(nc3ccccc32)c1C#N	none
COc1ccccc1CNC(=O)c1ccc(N2CCCC2)c(NC(=O)NCc2ccccc2)c1	none (no result: DRD3 antagonist)
Cc1ccc(C)c(N2CCN(C(=O)C3CCN(C(=O)c4cc5sccc5n4C)CC3)CC2)c1	D1 antagonist -65 (no result: DRD3 antagonist)
O=C(CSc1nnc(CNc2cccc(Cl)c2)o1)OC1CCCCC1	none
O=C(O)c1ccccc1-c1ccc(/C=c2\sc3nc4cc(Br)cnc4n3c2=O)o1	DRD3 antagonist inconclusive
CCCS(=O)(=O)N1CCCC(C(=O)NCCc2ccc(Cl)cc2)C1 (configuration not stated)	D1 antagonist -31, DRD3 antagonist -63
COC(=O)C1=C(C)NC(=O)CC1c1ccccc1F (configuration not stated)	none
CCCCNC(=S)Nc1ccc(-c2nc3ccc(C)cc3s2)cc1	D1 antagonist -47
Cc1ccc(S(=O)(=O)c2nc(S(=O)(=O)c3ccccc3)sc2N2CCN(CCO)CC2)cc1	DRD3 antagonist -73.7
COc1ccc(NC(=O)Nc2cccc(C(F)(F)F)c2)cn1	D1 antagonist -30
CCCc1cc(=O)[nH]c(Nc2ccccc2O)n1	none (no result: DRD3 antagonist)
CNc1nc2cc([N+](=O)[O-])c([N+](=O)[O-])cc2nc1NC	D1 agonist 39
Cc1cccc(NC(=O)c2ccc(C3SCC(=O)N3CCc3ccccc3)cc2)c1 (configuration not stated)	none
CSC(=NCc1ccco1)NC#N	D1 antagonist -33.9
CCOc1ccc(C(c2c(O)cc(C)n(Cc3ccco3)c2=O)N2CCN(C)CC2)cc1 (configuration not stated)	none (no result: DRD3 antagonist)
CCCN1CCC(NC(=S)Nc2cccc(Cl)c2Cl)CC1	none
COc1ccccc1N1CCN(CCCN2CC(=O)N3CCCCC3C2=O)CC1 (configuration not stated)	DRD3 antagonist -53 (no result: D1 PAM, D1 antagonist, D1 agonist)
COc1ccccc1N1CCN(Cc2cccs2)CC1	DRD3 antagonist -82
O=C(Cc1c(F)cccc1Cl)Nc1ccon1	none
COc1cccc(CNc2nc3c(-c4cccc(C)c4)nnn3c3ccccc23)c1	none (no result: DRD3 antagonist)
